The source of these data is PubChem BioAssay (EPA / NIEHS).

Several values for one entry are separate records, joined by “and”; a condition that tells them apart may be missing. Identical values can stand only once. Records with an inconclusive call do not appear. Some structures have more than one record in an assay (separate samples or runs), and their calls can disagree. Activity calls are given as the source filed them. Rule for the calls: active = hit-call score of the fitted dose curve at least 0.9, where 1 is the maximum; inconclusive = response in the unintended direction; inactive = score below 0.9.

This assay has as its system zebrafish Estrogen Receptor (ER2b), gene 317733. Description: ATG_zfER2b_XSP2: Attagene TRANS-FACTORIAL Multi-Species (XSP2) HepG2 Assay for zebrafish Estrogen Receptor (ER2b) (AID 2283823).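 Note: fitted upward as reporter gain over DMSO so potency reflects activation.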 The protocol: ATG_XSP2_multi-species_TRANS is a cell-based, multiplexed assay created by modifying the existing Attagene TRANS-FACTORIAL system to include a panel of nuclear receptors from some or all the following species: human (Homo sapiens), mouse (Mus musculus), frog (Xenopus laevis), zebrafish (Danio rerio), chicken (Gallus gallus), and turtle (Chrysemys picta). The ECOTOX-FACTORIAL format uses HepG2, a human liver cell line, with measurements taken at 24 hours after chemical dosing in a 24-well plate. Xsp2 included 3 nM 6-alpha-fluorotestosterone and 1.5 nM norgestrel to stimulate the androgen receptor.ATG_zfER2b_XSP2 is one of 29 assay components measured or calculated from the ATG_XSP2_multi-species_TRANS assay. It is designed to make measurements of mRNA induction, a form of inducible reporter, as detected with fluorescence intensity signals by Reverse transcription polymerase chain reaction (RT-PCR) and Capillary electrophoresis technology.The assay endpoint ATG_zfER2b_XSP2 was analyzed in the positive analysis fitting direction relative to DMSO as the negative control and baseline of activity. Using a type of inducible reporter, measures of mRNA for gain-of-signal activity can be used to understand the reporter gene at the transcription factor-level as they relate to the gene ER. Furthermore, this assay endpoint can be referred to as a primary readout, because this assay has produced multiple assay endpoints where this one serves a reporter gene function. To generalize the intended target to other relatable targets, this assay endpoint is annotated to the nuclear receptor intended target family, where the subfamily is steroidal.
Human liver HepG2 cells are transiently transfected with multiple reporter transcription units (MRTUs) in 6-well plates using FuGene 6 reagent (Roche; 3 ml FuGene/1 mg DNA). The MRTU constructs are regulated by a cis-regulating element (promoter). […] A major difference between the CIS and TRANS system is that in CIS activities of endogenous TFs are measured, whereas the TRANS assay evaluates changes in activities of exogenous, chimeric NR-Gal4 proteins. […] At the end of 24 hour incubation, total RNA was isolated using TriZol reagent (Invitrogen). The isolated RNA is then reverse-transcribed using oligo(dT) primer and Mo-MLV reverse transcriptase (Invitrogen) with DNAse I (Ambion) treatment for 30 min. The one-tenth of the produced cDNA was amplified by PCR using Taq DNA polymerase (Invitrogen) and two reporter sequence-specific primers. The PCR products were fluorescently labeled by primer extension with 6-arboxyfluorescein (6-FAM) 5'-labeled reporter sequence-specific primer (2 min at 95 C, 20 s at 68 C and 10 min at 72 C) and these products were digested with 5U of HpaI (New England Biolabs) for 2h at 37 C. The fragments were purified using Qiaquick PCR columns (Qiagen), analyzed on an ABI 3130xL genetic analyzer (Applied Biosystems) with peak positions identified by using a set of X-rhodamine (ROX)-labeled MapMarker1000 molecular weight standards (BioVentures). The raw capillary electrophoresis data was processed using Attagraph software (Attagene).
With `CCN(CC)C(=O)C(C)Oc1cccc2ccccc12` (stereo unspecified), the AC50 is 65.7 µM (active). The same measure, in the same setting: the same measure for `CC1(C)C(C=C(Cl)Cl)C1C(=O)OC(C#N)c1cccc(Oc2ccccc2)c1` (stereo unspecified): 100 µM (active). As to `CSC(=O)c1c(C(F)F)nc(C(F)(F)F)c(C(=O)SC)c1CC(C)C`, the AC50 is 15.7 µM (active). Same read-out and setting: the same measure for `CC1(C)CCC(=Cc2ccc(Cl)cc2)C1(O)Cn1cncn1` (stereo unspecified): 115 µM (active). `CC(C)NC(=O)N1CC(=O)N(c2cc(Cl)cc(Cl)c2)C1=O`: the outcome was inactive.

As to `C=C(C)CN(CC)c1c([N+](=O)[O-])cc(C(F)(F)F)cc1[N+](=O)[O-]`, the AC50 was 33.3 µM (active) and 38 µM (active).

As for `COP(=S)(OC)SCn1nnc2ccccc2c1=O`, the result was inactive and the AC50 is 132 µM (active). Turning to `Cc1c(COC(=O)[C@@H]2[C@H](/C=C(\Cl)C(F)(F)F)C2(C)C)cccc1-c1ccccc1`, the half-maximal activity concentration (AC50) is 100 µM (active).

With `COP(=S)(OC)Oc1ccc([N+](=O)[O-])c(C)c1`, the AC50 is 54.5 µM (active). Same read-out and setting: to `N#Cc1c[nH]cc1-c1cccc2c1OC(F)(F)O2` belongs 23.2 µM (active) and 17.5 µM (active).

One may read the AC50 as the concentration giving half of the maximal activity seen.
